# From PubChem BioAssay (NCATS)
# Results filed as inconclusive are left out. A call without a number means that no potency is given here. Calls of active or inactive are those of the source. Unless noted, the call rests on the fitted dose curve; in most records, active means well fitted curve in the direction sought with a large enough effect; inconclusive means small, poorly fitted or top-dose-only effect, or another doubt; inactive means no such curve, though single readings can be large; an effect the other way counts as inactive or inconclusive.
# Tests used:
# [1] = molecular target: Cytochrome P450 3A4 (Homo sapiens) (UniProt P08684); assay: qHTS Assay for Inhibitors and Substrates of Cytochrome P450 3A4 (AID 884); further: nearly all actives have a fitted effect of over 50% in size
# How it was run: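 20 nM human CYP3A4 with 25 uM Luciferin-PPXE (at KM) in 200 mM KPO4, preincubated 10 min with compound; NADPH regeneration started a 60 min RT reaction. Luciferin detected by luminescence, normalized to 57 uM ketoconazole as full inhibition.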
# [2] = Confirmation and Secondary Assay for Modulators of Hemoglobin Beta Chain Splicing at IVS2 654 locus (AID 910);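 further: HeLa cells stably carrying EGFP split by mutant beta-globin IVS2-654 intron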
# How it was run: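 HeLa cells stably expressing EGFP interrupted by β-globin IVS2-654 intron, seeded overnight in Opti-MEM/2% FCS, then treated 2 days at 37 °C. Restored splicing read as total peak GFP intensity per well by laser scanning cytometry (488 nm excitation, 500–520 nm emission); 500 nM antisense PNA as control.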
# [3] = Confirmation and Secondary Assay for Modulators of Hemoglobin Beta Chain Splicing at IVS2 705 locus (AID 930);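 further: HeLa cells stably expressing the EGFP-705 splicing reporter; GFP fluorescence per well restored by corrected splicing of the IVS2-705 intron in EGFP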
# How it was run: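 Splice-correction reporter: EGFP cDNA split by beta-globin intron 2 bearing the 705 mutation, stably in HeLa. Compound incubation 2 days, 37C; fluorescent objects 5-250 µm summed per well.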
# [4] = S16 Schwann cell PMP22 intronic element firefly luciferase assay (AID 624032); further: nearly all actives have a fitted effect of over 30% in size
# How it was run: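 Rat S16 Schwann cells stably carrying firefly luciferase driven by a PMP22 intronic element, in 10% FBS, treated 24 h at 37 C. ONE-Glo luminescence normalized to PTC124 control and DMSO (0%); curves classed by r2, magnitude and activity.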
# [5] = S16 Schwann cell PMP22 intronic element beta-lactamase assay (AID 624044; calls by dose curve; further: nearly all actives have a fitted effect of over 15% in size)
# How it was run: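 Rat S16 Schwann cells with beta-Lac driven by a PMP22 intronic element, compound-treated 24 h at 37 °C. LiveBLAzer FRET B/G read: 460 nm normalized to potassium clavulanate vs DMSO; 535 nm FRET as viability; concentration-effect curves classified.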
# 7G8 = assay: qHTS profiling for inhibitors of Plasmodium falciparum proliferation (AID 504749); further: nearly all actives have a fitted effect of over 60% in size; further: potency means the concentration at half of the fitted maximal effect; details: P. falciparum in erythrocytes, SYBR Green DNA, 72 h; series mostly up to 12.8 µM
# How it was run: (§1)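 P. falciparum-infected erythrocytes (0.3% parasitemia, 2.5% hematocrit) incubated with compound 72 h at 37 C, 5% CO2. Parasite DNA detected by SYBR Green after lysis, overnight at room temperature; normalised to 0.29 uM artemisinin and DMSO.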
# CP215 = assay: as above; details: P. falciparum in erythrocytes, SYBR Green DNA, 72 h; series mostly up to 12.8 µM
# How it was run: as §1
# CP335 = assay: as above; details: P. falciparum in erythrocytes, SYBR Green DNA, 72 h; series mostly up to 12.8 µM
# How it was run: as §1
# DIV17 = assay: as above; details: P. falciparum in erythrocytes, SYBR Green DNA, 72 h; series mostly up to 12.8 µM
# How it was run: as §1
# GB4 = assay: as above; details: P. falciparum in erythrocytes, SYBR Green DNA, 72 h; series mostly up to 12.8 µM
# How it was run: as §1
# ICS = assay: as above; details: P. falciparum in erythrocytes, SYBR Green DNA, 72 h; series mostly up to 12.8 µM
# How it was run: as §1
# P93_24 = assay: as above; details: P. falciparum in erythrocytes, SYBR Green DNA, 72 h; series mostly up to 12.8 µM
# How it was run: as §1
# TAB109 = assay: as above; details: P. falciparum in erythrocytes, SYBR Green DNA, 72 h; series mostly up to 12.8 µM
# How it was run: as §1
# DFO2036 = assay: as above; details: P. falciparum in erythrocytes, SYBR Green DNA, 72 h; series mostly up to 12.8 µM
# How it was run: as §1
# [6] = molecular target: ATP-dependent 6-phosphofructokinase (Trypanosoma brucei brucei) (UniProt O15648); assay: qHTS Assay to Find Inhibitors of T. brucei phosphofructokinase: hit validation (AID 492961);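 further: luminescence reports ADP formed as PFK phosphorylates fructose-6-phosphate with ATP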
# How it was run: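 Compounds titrated; %activity normalized to 0x and 1x enzyme controls, curve-fitted. Readout: ADP-Glo luminescence after 45 min room-temperature reaction of 1.25 nM PFK, 0.1 mM ATP, 0.5 mM F6P, pH 8.0.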
# [7] = molecular target: DNA dC->dU-editing enzyme APOBEC-3G (Homo sapiens) (UniProt Q9HC16); assay: qHTS for inhibitors of Vif-A3G interactions: Validation (AID 588379)
# How it was run: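 HeLa cells stably expressing Vif and A3G-eYFP, 700 cells/well, incubated overnight at 37 deg C, then exposed to compound overnight at 37 deg C. Inhibition of Vif-mediated degradation read as increased yellow fluorescence (Ex 488/Em 500-530) by laser-scanning cytometry.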
# [8] = molecular target: Cytochrome P450 3A4 (Homo sapiens) (UniProt P08684); assay: qHTS Assay for Activators of Cytochrome P450 3A4 (AID 885); further: nearly all actives have a fitted effect of over 65% in size; further: potency means the concentration at half of the fitted maximal effect
# How it was run: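 Signal was normalized against complete inhibition by 57 uM ketoconazole. The reaction used 20nM CYP3A4 with 25uM Luciferin-PPXE, 10-min compound preincubation and a 60-min NADPH-supported step at RT.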
# Chain of Cytochrome P450 3A4 (Homo sapiens) (P08684 whole entry, looked up): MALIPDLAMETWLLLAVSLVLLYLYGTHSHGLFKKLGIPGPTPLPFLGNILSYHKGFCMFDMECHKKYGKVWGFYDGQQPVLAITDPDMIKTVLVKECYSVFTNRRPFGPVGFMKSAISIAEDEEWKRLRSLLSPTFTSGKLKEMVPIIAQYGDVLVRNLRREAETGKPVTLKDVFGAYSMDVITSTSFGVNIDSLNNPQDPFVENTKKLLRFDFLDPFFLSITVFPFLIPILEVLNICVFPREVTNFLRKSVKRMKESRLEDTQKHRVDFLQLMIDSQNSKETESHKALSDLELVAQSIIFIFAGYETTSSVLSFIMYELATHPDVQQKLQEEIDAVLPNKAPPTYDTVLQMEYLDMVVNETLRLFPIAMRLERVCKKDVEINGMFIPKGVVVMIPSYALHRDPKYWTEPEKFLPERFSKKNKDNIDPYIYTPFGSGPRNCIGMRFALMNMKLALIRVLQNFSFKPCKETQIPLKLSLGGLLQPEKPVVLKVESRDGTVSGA
# Chain of DNA dC->dU-editing enzyme APOBEC-3G (Homo sapiens) (Q9HC16 whole entry, looked up): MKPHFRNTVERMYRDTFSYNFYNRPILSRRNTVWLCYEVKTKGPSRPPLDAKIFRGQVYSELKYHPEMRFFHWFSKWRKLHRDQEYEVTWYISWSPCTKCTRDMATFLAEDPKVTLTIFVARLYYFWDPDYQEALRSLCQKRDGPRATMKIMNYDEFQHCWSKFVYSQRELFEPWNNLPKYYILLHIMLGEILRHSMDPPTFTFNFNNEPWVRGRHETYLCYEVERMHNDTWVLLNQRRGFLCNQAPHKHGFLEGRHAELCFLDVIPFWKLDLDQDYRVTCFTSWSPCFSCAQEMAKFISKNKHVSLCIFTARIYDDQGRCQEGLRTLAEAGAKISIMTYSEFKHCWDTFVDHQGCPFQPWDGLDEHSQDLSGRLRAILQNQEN
# Chain of ATP-dependent 6-phosphofructokinase (Trypanosoma brucei brucei) (O15648 whole entry, looked up): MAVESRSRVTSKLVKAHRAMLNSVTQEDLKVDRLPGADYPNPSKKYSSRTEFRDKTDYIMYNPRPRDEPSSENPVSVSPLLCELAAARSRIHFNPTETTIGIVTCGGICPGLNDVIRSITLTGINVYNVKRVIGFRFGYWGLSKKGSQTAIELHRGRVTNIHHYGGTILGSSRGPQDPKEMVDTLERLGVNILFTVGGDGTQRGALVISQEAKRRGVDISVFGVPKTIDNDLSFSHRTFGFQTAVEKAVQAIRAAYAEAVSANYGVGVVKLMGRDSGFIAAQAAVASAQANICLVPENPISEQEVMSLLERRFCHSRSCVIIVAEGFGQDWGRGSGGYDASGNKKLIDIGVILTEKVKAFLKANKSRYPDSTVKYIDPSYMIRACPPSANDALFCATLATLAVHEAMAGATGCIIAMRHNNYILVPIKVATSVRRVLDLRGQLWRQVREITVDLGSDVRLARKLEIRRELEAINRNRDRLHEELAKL
smiles,measurement,setting,value
COc1ccc(-c2cc(=O)c3c(O)cc(O[C@H]4OC(COC5OC(C)C(O)C(O)[C@H]5O)C(O)C(O)C4O)cc3o2)cc1O (stereo partly specified),Potency,[1],inactive
same,Potency,[2],inactive
same,Potency,[3],inactive
same,Potency,[4],inactive
same,Potency,[5],inactive
same,Potency,7G8,inactive
same,Potency,CP215,inactive
same,Potency,CP335,inactive
same,Potency,DIV17,inactive
same,Potency,GB4,inactive
same,Potency,ICS,inactive
same,Potency,P93_24,inactive
same,Potency,TAB109,inactive
C[C@@]12C=CC(=O)C=C1CCC1C3CC(O)[C@@](O)(C(=O)CO)[C@]3(C)CC(O)[C@]12F (stereo partly specified),Potency,[2],inactive
same,Potency,[3],inactive
same,Potency,[4],inactive
same,Potency,7G8,inactive
same,Potency,CP215,inactive
same,Potency,CP335,inactive
same,Potency,DFO2036,inactive
same,Potency,DIV17,inactive
same,Potency,GB4,inactive
same,Potency,ICS,inactive
same,Potency,P93_24,inactive
same,Potency,TAB109,inactive
NC(CCC(=O)N[C@@H](CS)C(=O)NCC(=O)O)C(=O)O (stereo partly specified),Potency,[1],inactive
same,Potency,[2],inactive
same,Potency,[3],inactive
same,outcome,[6],inactive
same,Potency,[4],inactive
same,Potency,7G8,0.708 µM (active)
same,Potency,CP335,6.01 µM (active)
same,Potency,DFO2036,6.31 µM (active)
same,Potency,DIV17,2.69 µM (active)
same,Potency,GB4,6.75 µM (active)
same,Potency,ICS,1.26 µM (active)
same,Potency,P93_24,3.16 µM (active)
same,Potency,TAB109,4.47 µM (active)
OCC1OC(Oc2cccc3cccnc23)C(O)C(O)C1O (stereo unspecified),Potency,[1],inactive
same,outcome,[7],inactive
CC(C)Oc1ccc2c(=O)cc(-c3ccccc3)oc2c1,Potency,[1],inactive
same,Potency,[2],inactive
same,Potency,[3],inactive
same,outcome,[6],inactive
same,Potency,[4],inactive
same,Potency,[5],inactive
same,Potency,7G8,inactive
same,Potency,CP215,inactive
same,Potency,CP335,inactive
same,Potency,DIV17,inactive
same,Potency,ICS,inactive
same,Potency,TAB109,inactive
O=C(O)C1(O)C[C@H](O)C(O)[C@@H](O)C1 (stereo partly specified),Potency,[1],inactive
same,outcome,[7],inactive
N[C@H](CO)Cc1cnc[nH]1,Potency,[1],inactive
same,outcome,[7],inactive
O=C(O)C1OC(O)C(O)C(O)C1O (stereo unspecified),Potency,[1],inactive
same,outcome,[7],inactive
COC(=O)N/N=C/C1=C[N+](=O)c2ccccc2[N+]1=O,Potency,[1],inactive
same,Potency,[2],inactive
same,Potency,[3],inactive
same,Potency,[5],inactive
same,Potency,7G8,inactive
same,Potency,CP215,inactive
same,Potency,CP335,inactive
same,Potency,DFO2036,inactive
same,Potency,DIV17,inactive
same,Potency,GB4,inactive
same,Potency,ICS,inactive
same,Potency,P93_24,inactive
same,Potency,TAB109,inactive
CCC(=O)O[C@@]1(C(=O)CCl)C(C)CC2C3CCC4=CC(=O)C=C[C@@]4(C)[C@]3(F)C(O)C[C@]21C (stereo partly specified),Potency,[8],inactive
same,Potency,[2],inactive
same,Potency,[3],inactive
same,outcome,[6],inactive
same,Potency,[4],inactive
same,Potency,[5],inactive
same,Potency,7G8,3.98 µM (active)
same,Potency,CP335,10.7 µM (active)
same,Potency,DFO2036,10 µM (active)
same,Potency,DIV17,15.1 µM (active)
same,Potency,GB4,12 µM (active)
same,Potency,ICS,10 µM (active)
same,Potency,P93_24,7.94 µM (active)
same,Potency,TAB109,11.2 µM (active)
CN(C)CCc1c[nH]c2ccc(CC3COC(=O)N3)cc12 (stereo unspecified),Potency,[1],inactive
same,Potency,[2],inactive
same,Potency,[3],inactive
same,Potency,[4],inactive
same,Potency,[5],inactive
same,Potency,CP215,inactive
same,Potency,CP335,inactive
same,Potency,DFO2036,inactive
same,Potency,DIV17,inactive
same,Potency,GB4,inactive
same,Potency,ICS,inactive
same,Potency,P93_24,inactive
same,Potency,TAB109,inactive
CC(=O)OCC(=O)[C@@]12OC3(CCCC3)OC1CC1C3CCC4=CC(=O)C=C[C@@]4(C)[C@]3(F)C(O)C[C@]12C (stereo partly specified),Potency,[2],inactive
same,Potency,[3],inactive
same,outcome,[6],inactive
same,Potency,[4],inactive
same,Potency,[5],inactive
same,Potency,7G8,11.2 µM (active)
same,Potency,ICS,12.6 µM (active)
C[C@@]12CCC(=O)C=C1C=CC1C2CC[C@]2(C)C1CC[C@@]21CCC(=O)O1 (stereo partly specified),Potency,[1],inactive
same,Potency,[8],15.8 µM (active)
same,Potency,[2],inactive
same,Potency,[3],inactive
same,outcome,[6],inactive
same,Potency,[5],inactive
same,Potency,CP215,inactive
same,Potency,CP335,inactive
same,Potency,DFO2036,inactive
same,Potency,DIV17,inactive
same,Potency,GB4,inactive
same,Potency,P93_24,inactive
CC1=C(C2=C(C)C(C(C)C)C3=C(C(=O)C(O)C3O)C2O)C(O)C2=C(C(O)C(O)C2=O)C1C(C)C (stereo unspecified),Potency,[1],inactive
same,outcome,[7],inactive
COC1OC2COC(c3ccccc3)OC2C(O)C1O (stereo unspecified),Potency,[1],inactive
same,outcome,[7],inactive
NCC1CCC(N)C(O[C@@H]2C(O)[C@H](O[C@H]3OC(CO)C(O)C(N)C3O)[C@@H](N)C[C@H]2N)O1 (stereo partly specified),Potency,[1],inactive
same,Potency,[2],inactive
same,Potency,[3],inactive
same,Potency,[4],inactive
same,Potency,CP215,inactive
same,Potency,CP335,inactive
same,Potency,DFO2036,inactive
same,Potency,DIV17,inactive
same,Potency,GB4,inactive
same,Potency,ICS,inactive
same,Potency,P93_24,inactive
same,Potency,TAB109,inactive
COC(=O)CCCC[C@@H]1SC[C@@H]2NC(=O)N[C@@H]21,Potency,[1],inactive
same,outcome,[7],inactive
N[C@H](Cc1ccc(O)cc1)C(=O)O,outcome,[7],inactive
CC1(C)SC2C(N3C(=O)C(c4ccccc4)NC3(C)C)C(=O)N2C1C(=O)O (stereo unspecified),Potency,[1],inactive
same,Potency,[2],inactive
same,Potency,[3],inactive
same,Potency,[5],inactive
same,Potency,7G8,inactive
same,Potency,CP215,inactive
same,Potency,CP335,inactive
same,Potency,DFO2036,inactive
same,Potency,DIV17,inactive
same,Potency,GB4,inactive
same,Potency,ICS,inactive
same,Potency,P93_24,inactive
same,Potency,TAB109,inactive
CCC1OC(=O)CC(O)C(C)[C@@H](O[C@@H]2OC(C)[C@H](O[C@@H]3C[C@@](C)(O)C(O)C(C)O3)C(N(C)C)C2O)[C@H](CC=O)CC(C)C(=O)/C=C/C(C)=C/[C@@H]1COC1OC(C)C(O)C(OC)[C@@H]1OC (stereo partly specified),Potency,[1],inactive
same,Potency,[2],inactive
same,Potency,[3],inactive
same,Potency,[4],inactive
same,Potency,[5],inactive
same,Potency,CP335,1.35 µM (active)
same,Potency,ICS,2.82 µM (active)
same,Potency,TAB109,0.891 µM (active)
CCC1OC(=O)C(C)[C@@H](O[C@H]2C[C@@](C)(OC)C(O)C(C)O2)C(C)[C@@H](O[C@@H]2OC(C)CC(N(C)C)C2O)[C@@](C)(O)CC(C)C(=O)[C@@H](C)C(O)[C@]1(C)O (stereo partly specified),Potency,[8],inactive
same,Potency,[2],inactive
same,Potency,[3],inactive
same,Potency,[4],inactive
same,Potency,[5],inactive
same,Potency,7G8,inactive
same,Potency,CP215,inactive
same,Potency,DFO2036,inactive
same,Potency,DIV17,inactive
same,Potency,GB4,inactive
same,Potency,ICS,inactive
same,Potency,P93_24,inactive
NC(=O)NCCC[C@H](N)C(=O)O,Potency,[1],inactive
same,outcome,[7],inactive
CCC(C)C(=O)OC1CC(O)C=C2C=CC(C)C(CCC(O)CC(O)CC(=O)O)C21 (stereo unspecified),Potency,[1],inactive
same,Potency,[2],inactive
same,Potency,[3],inactive
same,Potency,CP215,inactive
same,Potency,CP335,inactive
same,Potency,DFO2036,inactive
same,Potency,DIV17,inactive
same,Potency,GB4,inactive
same,Potency,ICS,inactive
same,Potency,P93_24,inactive
same,Potency,TAB109,inactive
O=C1c2ccccc2C(=O)c2c(O)c(O)cc(O)c21,Potency,[8],inactive
same,Potency,[2],inactive
same,Potency,[3],inactive
same,outcome,[7],inactive
